The values that follow come from PubChem BioAssay (EPA / NIEHS).

Inconclusive results are not listed. Calls of active or inactive are those of the source. The calls were made as follows: active = hit-call score of the fitted dose curve at least 0.9, where 1 is the maximum; inconclusive = response in the unintended direction; inactive = score below 0.9.

The assay can be described thus: ATG_XTT_Cytotoxicity: Cytotoxicity Assessment in the Attagene TRANS-FACTORIAL HepG2 Assay (AID 2283584). The procedure, abridged: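 XTT readout of cell number in transfected HepG2 cells, 24 h post-dosing; DMSO serves as negative control and baseline, with activity taken as loss of viability signal.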
As to `C=CC/C=C/C/C=C/C/C=C/C`, the call was inactive.

As to `Nc1ccc([N+](=O)[O-])cc1O`, the call was inactive.

With `CC/C=C\CCOC(=O)c1ccccc1`, the compound was called inactive.

As for `CCN(CC)c1ccc2c(C)cc(=O)oc2c1`, the compound was called inactive.

For `CCCCOCCOCCOC(=O)CCCCC(=O)OCCOCCOCCCC`, the compound was called inactive.

With `CCc1c(Br)c(Br)c(Br)c(Br)c1Br`, the compound was called inactive.

On to `CCCCCCCOC(=O)c1ccccc1C(=O)OCCCCCCC`, for which the compound was called inactive.

Regarding `CCCCCC=O`, the call was inactive.

With `O[Si](c1ccccc1)(c1ccccc1)c1ccccc1`, the compound was classed as inactive.

With `CC(C)c1ccccc1N`, the outcome was inactive.

Consider `CC(C)(C)c1ccc(OC2CCCCC2O)cc1` (configuration not stated), for which the compound was classed as inactive.

`CCCCCCS`: the compound was classed as inactive.

With `O=C(C=Cc1ccccc1)OCC=Cc1ccccc1`, the compound was called inactive.

As for `COC(OC(C)=O)c1ccccc1` (configuration not stated), the call was inactive.

Turning to `CCCCCCCCCCCCCCCC[N+](C)(C)Cc1ccccc1`, the call was inactive.

In the case of `CO[Si](OC)(c1ccccc1)c1ccccc1`, the compound was classed as inactive.

For the compound `Nc1ccc(Oc2cccc(Oc3ccc(N)cc3)c2)cc1`, the compound was classed as inactive.

For the compound `Nc1cc(Cl)c(N)c(Cl)c1`, the call was inactive.

As for `CCCCNc1ccccc1`, the compound was called inactive.

For `c1ccc(-c2ccccc2-c2ccccc2)cc1`, the call was inactive.

Regarding `CS(C)(=O)=O`, the call was inactive.

For `CC(C)=CCCC(C)CCOC(=O)C(C)C` (configuration not stated), the compound was called inactive.
